Data from the OligoGym collection.

biological target: TMEM22; experiment: pooled miR-30 sensor sort-seq; sequence = guide strand; conditions: shRNA
Also: reference of the scale not given here.

Sequence	sensor-assay potency score (higher = more potent)
TTAACAAAGAATTGTCTTCATC	-1.39
TTTTTTTCTGCAAAGCTCTGGA	0.243
TTTCTTTGGATTTTCCTCCATA	-0.74
TAGTATTTCCTGGTAGTCCTGC	-0.0251
TATAACACAAAAGACATTCATA	-0.457
TAAAAGAAGAGTCGTAATCTGT	-0.127
TTGATCATTGGGTCTTCTGTTG	-0.772
TAACACACAACTAACACAGATA	-0.611
TTCACCATCACTGTGTTGGGAT	0.611
ATTGTCTTCATCAACAATGTTT	-0.906
TTGTCCAATCTCATTGATCATT	-1.19

biological target: TMEM231; experiment: as above; conditions: shRNA

Sequence	sensor-assay potency score (higher = more potent)
TAAGAAATGACTTCCACAGGGT	0.705
TTACCATCTCCCAGAATCCTGG	-0.723
TTCTTCTCTAGTCGAAACGAGC	-1.58
TAGCATTAATCACAAATGGAGC	-1.05
TTAAAATGTAACATGTCCGTCT	0.405
TAATCGATAGGAGAAAGTCAGG	-1.54
